# Rows were chosen to be rich in hits. Some 1.3% of all compounds tested hit in one or more screens of this group.
# PvdQ inh – P. aeruginosa PvdQ acylase inhibitors, primary screen, biochemical, fluorescence, plate reader and imaging, single point | purified PvdQ acylase | inhibition, % at 10 µM | hit rate 0.063% among 340,000 | AID 488965, 2010; in the data active means inhibition above about 30%, passing the limit was not always enough;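 further: 0% = vehicle neutral wells and 100% = reference inhibitor wells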
# OPRM1-OPRD1 ag – agonists of OPRM1-OPRD1 heterodimerization, primary screen, cell-based, luminescence; hit rate 0.3% among 340,000; activation, % at 9.3 µM; Mu-type opioid receptor (Homo sapiens) + Delta-type opioid receptor (Homo sapiens), …; cells; in the data active means activation above about 18%;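 further: 0% = vehicle-treated cells and 100% = reference agonist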
# Yeast superoxide – reduction of superoxide in aged yeast, primary screen, HTS; S. cerevisiae aged cells, superoxide DHE fluorescence; stronger effect = lower value; superoxide response (% of plate mean), % at 10 µM; hit rate 0.18% among 330,000;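 active means superoxide response under a set limit, about three screen SD below normal, cut at about 65% in these data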;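 further: yeast aged for seven days with compound at 30 °C before DHE staining; 100% = average MFI of all compound-treated wells on the plate with controls excluded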
# HTR5A inv ctr – HTR5A inverse agonists in luminescence cell assay, primary screen, counter-screen for OPRM1-OPRD1 heterodimer inverse agonist project, full-deck HTS | AID 504634, 2011 | 5-hydroxytryptamine receptor 5A (Homo sapiens), P47898 | hit rate 0.083% among 340,000 | HTR5A cell line, inverse agonism | inhibition, % at 9.3 µM; in the data active means inhibition mostly above about 23%, no sharp cut-off; inactive means mostly below about 18%;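 further: 0% = cells with DMSO and 100% = no-cell wells with DMSO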
# Target sequence (P47898 whole entry, looked up): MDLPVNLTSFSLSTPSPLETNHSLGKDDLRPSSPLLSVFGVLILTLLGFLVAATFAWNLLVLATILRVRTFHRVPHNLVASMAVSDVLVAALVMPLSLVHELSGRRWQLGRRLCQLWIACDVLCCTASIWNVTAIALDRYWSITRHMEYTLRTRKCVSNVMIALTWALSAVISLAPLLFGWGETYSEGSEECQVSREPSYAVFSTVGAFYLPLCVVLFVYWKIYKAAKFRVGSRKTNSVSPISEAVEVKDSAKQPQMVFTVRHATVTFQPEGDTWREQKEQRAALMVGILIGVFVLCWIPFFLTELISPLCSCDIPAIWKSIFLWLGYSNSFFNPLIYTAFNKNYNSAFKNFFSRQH
# HTR5A ag – HTR5A agonists in luminescence cell assay, primary screen, counter-screen for OPRM1-OPRD1 heterodimer agonist project, full-deck HTS; 5-hydroxytryptamine receptor 5A (Homo sapiens), P47898; cell-based; activation, % at 9.3 µM; hit rate 0.61% among 340,000; AID 504692, 2011; in the data active means activation mostly above about 9.5%, no sharp cut-off; inactive means mostly below about 7.6%;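 further: 0% = cells with vehicle only and 100% = reference agonist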
# MOR-DOR inv ag – inverse agonists of MOR-DOR heterodimerization, primary screen, cell-based, luminescence | Mu-type opioid receptor (Homo sapiens) + Delta-type opioid receptor (Homo sapiens), … | cell-based MOR-DOR heterodimer luminescence, inverse agonism | inhibition, % at 9.3 µM | hit rate 0.21% among 340,000; in the data active means inhibition above about 22%, passing the limit was not always enough;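 further: 0% = cells with DMSO and 100% = wells without cells with DMSO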
# * hit, by the source's call; . = not tested or not shown.
SMILES,PvdQ inh,OPRM1-OPRD1 ag,Yeast superoxide,HTR5A inv ctr,HTR5A ag,MOR-DOR inv ag
CCCCn1c(CCC(=O)O)nc2cc(S(=O)(=O)N3CCCC3)ccc21,-0.3,-1.7,108.8,-29.6,8.3*,9.0
Cc1ccc2oc(=O)c3cnn(CC(=O)N4CCCc5ccccc54)c3c2c1,7.4,-1.0,103.8,1.7,14.1*,5.5
CCOc1cc(C(=O)O/N=C(\N)c2ccc([N+](=O)[O-])cc2)cc(OCC)c1OCC,3.2,10.9,115.2,-41.1,13.4*,-55.2
Cc1ccc(C(=O)COC(=O)C(C)N2C(=O)C3C4CCC(C4)C3C2=O)cc1C (stereo unspecified),-1.4,-2.0,100.3,8.5,-1.4,14.0
CCc1ccc(-c2nc(SCC(=O)NC3CC3)n[nH]2)cc1,-17.7,-1.1,80.5,1.4,1.3,7.2
Cc1ccccc1C(=O)O/N=C(\N)c1ccc([N+](=O)[O-])cc1,-12.7,7.9,116.3,-31.7,9.3*,-38.2
Cc1cccc(NC(=O)c2ccc3c(c2)OCCO3)n1,37.3*,-3.0,88.1,-8.2,4.3,16.0
O=C1CC(c2cccc(Cl)c2)Cc2nc(N3CCOCC3)ncc21 (stereo unspecified),-9.6,-0.4,99.8,13.2,12.9*,1.8
Nc1ccc(-n2nc3ccccc3n2)cc1,-27.4,-0.9,105.0,-15.6,-1.5,4.4
COC(=O)[C@@H]1[C@@H](C#N)C2(c3ccccc3-c3ccccc32)N(c2ccc(Cl)cc2)N1C#N,-13.7,10.4,107.4,-8.6,8.7*,-52.3
Cc1ccc(C(=O)COC(=O)CNC(=O)Cc2ccccc2)cc1,-8.3,-3.5,95.2,-19.3,1.8,19.1
CCN1CCN(c2ccc(S(=O)(=O)N3CCCCC3)cc2N)CC1,-9.9,-0.8,109.3,10.2,-5.3,3.2
Cc1cc(Nc2nc3ccccc3nc2Cl)n(-c2ccc([N+](=O)[O-])cc2)n1,-1.8,-1.3,109.3,37.9*,-8.0,7.9
COc1ccc(/C=C/C(=O)c2ccoc2)cc1,40.0*,0.5,98.5,-3.0,-4.3,-2.6
NCCc1c(-c2ccccc2)n(-c2ccccc2)c2ccccc12,-5.7,8.1,.,-10.3,14.3*,-41.6
CCc1ccc(C(=O)COC(=O)CNC(=O)c2ccc(Br)o2)cc1,-16.6,-3.7,95.6,5.3,3.0,20.6
O=C(N1CCCCC1)C1(c2ccccc2)CCCCC1,-17.3,2.3,87.9,-10.8,2.9,-10.7
Cc1cc(C)nc(SCC(=O)NNC(=O)c2ccccc2C)n1,2.2,-2.0,65.1*,6.3,-0.1,10.1
CCSc1nnc2c(n1)OC(C)(C)Nc1ccccc1-2,-0.9,-0.1,94.3,-10.3,9.6,0.3
NS(=O)(=O)c1ccc(NC(=O)COC(=O)COc2cccc(C(F)(F)F)c2)cc1,-7.6,-1.0,107.7,-11.4,4.2,5.2
O=C(NC(=S)NNC(=O)[C@H]1C[C@@H]1c1ccccc1)c1ccc(F)cc1,7.6,-1.7,184.5,-3.5,3.1,8.8
CCCCN(CC)C(=O)c1cc2c(=O)[nH]c3ccc(C)cc3c2s1,-3.3,2.4,100.9,-4.3,1.2,-10.5
CCCc1c(C(=O)Nc2ccc(C(F)(F)F)cc2)cnn1-c1ccccc1,1.3,5.3,113.4,-3.0,0.5,-25.9
O=C(Cn1c(=O)n(CCC(=O)N2CCCCC2)c(=O)c2sccc21)NCc1ccccc1,-11.7,-2.2,90.8,-8.3,12.6*,12.1
Cc1cc(C)cc(N(CCC#N)C(=O)CSC2=Nc3ccccc3C3CC=NN23)c1 (stereo unspecified),-1.7,1.8,110.4,-41.3,11.6*,-8.1
CCCC(=O)N1CCN(Cc2ccc3c(c2)OCO3)CC1,8.2,-0.2,98.6,6.0,-1.8,1.3
COc1ccc(N(CC(=O)NCc2ccco2)C(=O)CNS(=O)(=O)c2ccc(Cl)cc2)cc1,-12.7,1.4,84.5,8.6,-2.6,-8.7
O=C(NCCCN1CCCC1=O)c1ccc2c(c1)NC(=O)C(N1CCOCC1)S2 (stereo unspecified),8.4,-1.7,.,-3.4,0.1,9.8
C=CCN1C(=O)c2ccc(C(=O)N3CCN(S(=O)(=O)c4cc(C)ccc4C)CC3)cc2C1=O,7.6,2.8,101.5,2.1,-0.8,-18.8
O=C(Nc1nc(-c2cccs2)cs1)c1ccc(Cl)s1,10.2,5.1,88.5,-41.5,13.9*,-26.0

# Screening data deposited in PubChem by several laboratories.
